64 molecules from article PMC4336329 (PLoS ONE, 2015) can be followed below.

Among all 310,000 compounds or so, about 14,000 (4.5%) showed an effect of 50% or more. The effect is printed as a negative number. The entries come from a sample that favours strong results as a whole.
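Note: peak tail current of the secondary pulse compared with the same well before compound.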

human ether-à-go-go-related gene (hERG) potassium channel, sequence (Q12809 whole entry, looked up): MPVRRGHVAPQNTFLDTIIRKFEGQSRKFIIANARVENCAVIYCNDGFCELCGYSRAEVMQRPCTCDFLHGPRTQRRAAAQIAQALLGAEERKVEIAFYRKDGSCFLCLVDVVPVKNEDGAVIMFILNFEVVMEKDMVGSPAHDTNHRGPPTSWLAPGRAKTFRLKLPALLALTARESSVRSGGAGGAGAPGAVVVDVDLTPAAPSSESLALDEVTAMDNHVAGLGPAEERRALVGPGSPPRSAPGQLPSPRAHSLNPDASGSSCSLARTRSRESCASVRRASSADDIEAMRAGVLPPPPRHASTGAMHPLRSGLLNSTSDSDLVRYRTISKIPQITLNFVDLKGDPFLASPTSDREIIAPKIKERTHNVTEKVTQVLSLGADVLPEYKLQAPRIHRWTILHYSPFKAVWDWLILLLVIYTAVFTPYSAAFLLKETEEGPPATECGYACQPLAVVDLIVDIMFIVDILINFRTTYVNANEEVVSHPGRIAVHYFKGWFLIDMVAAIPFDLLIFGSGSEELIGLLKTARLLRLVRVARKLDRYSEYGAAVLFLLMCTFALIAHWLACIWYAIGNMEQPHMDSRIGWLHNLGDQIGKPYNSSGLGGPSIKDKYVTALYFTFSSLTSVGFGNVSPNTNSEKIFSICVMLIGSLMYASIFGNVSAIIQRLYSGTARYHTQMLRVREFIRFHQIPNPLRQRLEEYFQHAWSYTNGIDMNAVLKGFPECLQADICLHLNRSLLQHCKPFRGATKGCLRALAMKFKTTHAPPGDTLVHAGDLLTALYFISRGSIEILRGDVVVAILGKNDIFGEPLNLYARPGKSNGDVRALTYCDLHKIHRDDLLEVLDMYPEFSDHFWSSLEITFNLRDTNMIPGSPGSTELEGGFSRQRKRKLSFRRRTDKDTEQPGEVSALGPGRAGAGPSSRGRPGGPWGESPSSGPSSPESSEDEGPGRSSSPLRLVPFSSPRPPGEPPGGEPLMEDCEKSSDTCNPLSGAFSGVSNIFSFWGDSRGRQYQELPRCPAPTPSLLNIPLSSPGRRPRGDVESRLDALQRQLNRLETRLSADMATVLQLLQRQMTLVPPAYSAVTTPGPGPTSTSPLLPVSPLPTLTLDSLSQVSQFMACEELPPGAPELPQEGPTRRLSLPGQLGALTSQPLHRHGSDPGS

The experiment has as its target human ether-à-go-go-related gene (hERG) potassium channel (human, UniProt Q12809). The experiment can be described thus: primary screen, population patch clamp on CHO cells stably expressing hERG; higher = less effect of the substance.
Turning to `COc1ccc(C(=O)NCC(=O)OCC(=O)c2cc(OC)c(OC)c(OC)c2)cc1OC`, the “hERG current change (%, negative = inhibition) at 10uM” value amounted to 28.5%.

In the case of `COc1cccc(C(=O)C2CCCN(Cc3cccc(-n4cccn4)c3)C2)c1` (stereo not shown), the “hERG current change (%, negative = inhibition) at 10uM” value was -64.5%.

Take `CC(=O)c1ccc(N2CCN(C(=O)COc3ccc(F)cc3)CC2)c(F)c1`: the “hERG current change (%, negative = inhibition) at 10uM” value is reported as -71.5%.

For the molecule `CCCn1c(SCC(=O)Nc2ccccc2-c2ccccc2)nnc1-c1ccoc1C`, the “hERG current change (%, negative = inhibition) at 10uM” value was -26%.

As for `O=C(O)CCC(NC(=O)c1cncc(O)c1)C(=O)O` (stereo not shown), the “hERG current change (%, negative = inhibition) at 10uM” value came to -4.94%.

On to `COc1ccc(C)cc1-n1c(SCC(=O)Nc2cc(C)on2)nc2sc(C)c(C)c2c1=O`, for which the “hERG current change (%, negative = inhibition) at 10uM” value is recorded as -2.19%.

Take `COc1ccc(-c2csc(N(CCCN(C)C)C(=O)c3ccccc3Cl)n2)cc1.Cl`: the “hERG current change (%, negative = inhibition) at 10uM” value is reported as -67.3%.

Consider `COc1ccc(Cn2nnnc2CN2CCN(c3ccc(OC)cc3)CC2)cc1`, for which the “hERG current change (%, negative = inhibition) at 10uM” value is given as -3.66%.

For the molecule `Cc1ccc(S(=O)(=O)N(C)c2ccc(C(=O)NCC3(N(C)C)CCCCC3)cc2)cc1`, the “hERG current change (%, negative = inhibition) at 10uM” value is given as -65.4%.

As to `Cc1ccc(-c2nc(CN(C)Cc3ccc4nccnc4c3)c(C)o2)s1`, the “hERG current change (%, negative = inhibition) at 10uM” value amounted to -10.3%.

As to `CC1CCCC/C1=N/Nc1ccc([N+](=O)[O-])cc1[N+](=O)[O-]` (stereo not shown), the “hERG current change (%, negative = inhibition) at 10uM” value is on record as -1.11%.

Regarding `Cl.Fc1ccccc1Nc1nc(Cl)nc(Cl)n1`, the “hERG current change (%, negative = inhibition) at 10uM” value is 7.69%.

`O=C(c1ccc(=O)oc1)N1CCC(C(O)(c2ccccc2)c2ccccc2)CC1`: the “hERG current change (%, negative = inhibition) at 10uM” value amounted to -29.2%.

On to `CCS(=O)(=O)NCC(c1ccco1)N1CCN(c2ccccc2F)CC1` (stereo not shown), for which the “hERG current change (%, negative = inhibition) at 10uM” value is listed as -1.69%.

With `COc1ccc2cc(C(C)=O)c(=O)oc2c1`, the “hERG current change (%, negative = inhibition) at 10uM” value is on record as -11.4%.

In the case of `O=S(=O)(Nc1ccc(Cl)nn1)c1ccccc1`, the “hERG current change (%, negative = inhibition) at 10uM” value was 12.7%.

Take `O=C(Cc1ccc(S(=O)(=O)N2CCOCC2)s1)NCCC(c1ccccc1)c1ccccc1`: the “hERG current change (%, negative = inhibition) at 10uM” value is on record as -54.8%.

Consider `CCCN(CCC)CCCNC(=O)c1ccc2c(Cl)c3c(nc2c1)CCC3`, for which the “hERG current change (%, negative = inhibition) at 10uM” value is listed as -29.1%.

In the case of `Cc1nnc(NC(=O)CSc2nc3c(c(=O)n(C)c(=O)n3C)n2C(C)C)s1`, the “hERG current change (%, negative = inhibition) at 10uM” value is listed as -0.769%.

With `O=C(NN=C1CCCCCCCCCCC1)c1cccnc1`, the “hERG current change (%, negative = inhibition) at 10uM” value is given as 19.8%.

Regarding `CN(C)CCNC(=S)Nc1ccc(F)c(F)c1F`, the “hERG current change (%, negative = inhibition) at 10uM” value is given as 22.3%.

Regarding `O=C(c1ccc(F)cc1)N1CCC2(CC1)NCCc1[nH]cnc12`, the “hERG current change (%, negative = inhibition) at 10uM” value was 4.43%.

Turning to `COC(=O)c1ccc(N2C(=O)CC(N3CCN(c4ccccc4)CC3)C2=O)cc1` (stereo not shown), the “hERG current change (%, negative = inhibition) at 10uM” value is recorded as 11.1%.

With `Cc1[nH]n2c(=O)c3c(nc2c1-c1ccccc1)CCC3`, the “hERG current change (%, negative = inhibition) at 10uM” value was found to be 0.138%.

For `Cc1ccc(CN(C)C(=O)C2CCC(=O)N(C3CCCCCC3)C2)cc1` (stereo not shown), the “hERG current change (%, negative = inhibition) at 10uM” value is given as 7.71%.

As to `COCCCn1c(C(=O)N2CCOCC2)cc2c(=O)n3ccccc3nc21`, the “hERG current change (%, negative = inhibition) at 10uM” value is listed as 2.75%.

As for `O=C(Nc1cccc(-c2cccc(Cl)c2)c1)C1CCN(Cc2ccccn2)CC1`, the “hERG current change (%, negative = inhibition) at 10uM” value is on record as -77.8%.

With `CCOC(=O)CCCNC(=O)CCNC(=O)c1ccc(OCC(C)C)cc1`, the “hERG current change (%, negative = inhibition) at 10uM” value is on record as 3.61%.

For the molecule `Cc1cn(C(=O)c2cccc(Br)c2)c(C)n1`, the “hERG current change (%, negative = inhibition) at 10uM” value was found to be 15%.

In the case of `CCCCN(CCCC)CCCNC(=O)C1CC(c2cc(C(F)(F)F)cc(C(F)(F)F)c2)=NO1` (stereo not shown), the “hERG current change (%, negative = inhibition) at 10uM” value is recorded as 3.86%.

Turning to `COC(=O)c1cc(-c2ccccc2)n(CCN)c1C.Cl`, the “hERG current change (%, negative = inhibition) at 10uM” value is listed as -3.56%.

Regarding `COc1ccc(CCC(=O)NNC(=O)Nc2ccc(C(C)C)cc2)cc1`, the “hERG current change (%, negative = inhibition) at 10uM” value turned out to be 23.8%.

As for `Cc1ccc(S(=O)(=O)/C(C#N)=C/c2c(Oc3ccc(Cl)cc3)nc3c(C)cccn3c2=O)cc1`, the “hERG current change (%, negative = inhibition) at 10uM” value was 19.3%.

Take `COc1cc(CN2CCN(Cc3ccc(C)cc3)C(CCO)C2)ccc1O` (stereo not shown): the “hERG current change (%, negative = inhibition) at 10uM” value is -19.6%.

For the molecule `COc1ccc(CC(=O)Nc2cc(Cl)ccc2N2CCCC2)cc1`, the “hERG current change (%, negative = inhibition) at 10uM” value amounted to 15.7%.

`CCc1ccccc1N1C(=O)C2CC=CCC2C1=O` (stereo not shown): the “hERG current change (%, negative = inhibition) at 10uM” value was -6.41%.

On to `CC(=C/c1ccco1)/C=N/NC(=O)CSc1nnc(SCc2ccc(C)cc2)s1`, for which the “hERG current change (%, negative = inhibition) at 10uM” value was -3.37%.

Regarding `CC(=O)N(\C=C/C=C/C=C1\Sc2ccccc2C1=O)c1ccccc1`, the “hERG current change (%, negative = inhibition) at 10uM” value is listed as -3.47%.

For `COCc1nnc(SCC(=O)NCc2ccccc2)n1-c1ccccc1`, the “hERG current change (%, negative = inhibition) at 10uM” value was -3.33%.

Turning to `COc1cccc(CN(C)C(=O)c2ccc3nccnc3c2)c1`, the “hERG current change (%, negative = inhibition) at 10uM” value is recorded as -6.89%.

For `CCC(=O)N(Cc1cc2ccc(C)cc2n2nnnc12)C1CCCCC1`, the “hERG current change (%, negative = inhibition) at 10uM” value came out at -32.3%.

In the case of `COc1cc(-c2noc(C)c2C#CCO)cc(OC)c1OC`, the “hERG current change (%, negative = inhibition) at 10uM” value is listed as 6.47%.

On to `Cc1c(OCC(=O)NC2CCN(Cc3ccccc3)CC2)ccc2c3c(c(=O)oc12)CCC3`, for which the “hERG current change (%, negative = inhibition) at 10uM” value is listed as -47.7%.

Consider `O=C(Cn1nc(-c2ccc(N3CCOCC3)c([N+](=O)[O-])c2)c2ccccc2c1=O)N1CCCCC1`, for which the “hERG current change (%, negative = inhibition) at 10uM” value is given as -68.2%.

Turning to `Cc1cc(C)c2c(N)c(C(=O)NC3CC3)sc2n1`, the “hERG current change (%, negative = inhibition) at 10uM” value is 8.51%.

On to `Cn1nc(C(=O)N2CCN(c3ccc(Cl)cc3)CC2)c2c1-c1ccccc1S(=O)(=O)C2`, for which the “hERG current change (%, negative = inhibition) at 10uM” value is listed as -51.2%.

For the molecule `O=C(NCC1CCCO1)C1CCN(C2CCN(C(=O)CC3CCCC3)CC2)CC1` (stereo not shown), the “hERG current change (%, negative = inhibition) at 10uM” value is given as -10%.

Regarding `CN(CC(=O)Nc1ccccc1Cl)C(=O)CSc1ncc(C(F)(F)F)cc1Cl`, the “hERG current change (%, negative = inhibition) at 10uM” value is 9.55%.

Take `CCc1cc(=O)oc2cc(C)cc(OCC(=O)NCc3cccnc3)c12`: the “hERG current change (%, negative = inhibition) at 10uM” value came out at -31.5%.

With `COc1ccc(CCC(C)NCc2ccc(F)cc2)cc1` (stereo not shown), the “hERG current change (%, negative = inhibition) at 10uM” value came out at -44.8%.

On to `CCOc1cc(/C=N/NC(=O)CN2CCCCC2)ccc1OCc1ccc(Cl)cc1`, for which the “hERG current change (%, negative = inhibition) at 10uM” value is reported as 7.37%.

For the molecule `Cc1cc(C)cc(NC(=S)NCc2ccc3c(c2)OCO3)c1`, the “hERG current change (%, negative = inhibition) at 10uM” value is -8.9%.

`O=C(Cc1ccccc1)N1CCN(C2CCCC2)CC1`: the “hERG current change (%, negative = inhibition) at 10uM” value is given as 0.401%.

As for `CCOC(=O)C1(CC2CC2)CCN(Cc2ccc(C(=O)OC)cc2)CC1`, the “hERG current change (%, negative = inhibition) at 10uM” value was -57%.

On to `O=C(CN1C(=O)NC2(CCCCCC2)C1=O)NCCc1ccccc1`, for which the “hERG current change (%, negative = inhibition) at 10uM” value turned out to be 1.14%.

In the case of `CN(CC(=O)N1CCN(c2cccc(Cl)c2)CC1)S(=O)(=O)c1cccs1`, the “hERG current change (%, negative = inhibition) at 10uM” value was -32.9%.

With `CSCC(C)N1CCC(n2nccc2NC(=O)c2ccc3c(c2)OCO3)CC1` (stereo not shown), the “hERG current change (%, negative = inhibition) at 10uM” value is reported as -2.95%.

Consider `O=C(c1ccc(S(=O)(=O)N2CCOCC2)cc1)N1CCN(c2ccc(F)cc2)CC1`, for which the “hERG current change (%, negative = inhibition) at 10uM” value is on record as -5.3%.

As to `Cc1ccc(S(=O)(=O)N2CCCC2C(=O)Nc2cc(C)on2)cc1` (stereo not shown), the “hERG current change (%, negative = inhibition) at 10uM” value is -1.05%.

As for `COc1ccc(OC)c(C(=O)N2CCC(CCC(=O)NC3CC3)CC2)c1`, the “hERG current change (%, negative = inhibition) at 10uM” value is recorded as 13.1%.

Regarding `CCN(CC)CCN(C(=O)c1ccc2c(c1)OCCO2)c1nc2c(Cl)cccc2s1.Cl`, the “hERG current change (%, negative = inhibition) at 10uM” value is on record as -54.7%.

As to `CCn1nnc(NC(=O)Cc2ccc(Cl)cc2)n1`, the “hERG current change (%, negative = inhibition) at 10uM” value is given as 3.52%.

With `CCCc1cc(N2CCN(C(=O)c3ccco3)CC2)n2c(nc3ccccc32)c1C#N`, the “hERG current change (%, negative = inhibition) at 10uM” value is listed as -56.1%.

In the case of `Cc1ccc(CN2CCN(Cc3cnc(N(C)C)s3)CC2CCO)o1` (stereo not shown), the “hERG current change (%, negative = inhibition) at 10uM” value is on record as 6.05%.
